# Reference: PubChem BioAssay (Tox21)
# A number with no mark means an inactive call. Calls of active or inactive are those of the source. Calls follow the shape of the dose curve; as a rule, active = well fitted cell-killing curve with a large enough effect in the repeat runs; inconclusive = weak or mixed curves, or effect the other way; inactive = flat fitted curve, though single readings scatter.
# Test: qHTS assay to identify small molecule HDAC inhibitors - cell viability counter screen (AID 1259365); also: nearly all actives have a fitted effect of over 50% in size
# Conditions: HCT-116 viability, CellTiter-Glo ATP luminescence, 2 h; series mostly up to 92.4 µM; activity change, negative = cytotoxicity: at the top concentration
# From the text: U.S. Tox21 Program National Center for Advancing Translational Sciences [NCATS] NIH Chemical Genomics Center [NCGC] U.S. Environmental Protection Agency [EPA] National Institutes of Environmental Health Sciences [NIEHS] National Toxicology Program [NTP] U.S. Food and Drug Administration [FDA] Tox21 Assay Overview: Histone deacetylases (HDACs) are a group of epigenetic enzymes that regulate gene expression by histone deacetylation. HDACs are capable of introducing epigenetic modifications and such aberrations contribute to the onset and progression of several human diseases, thus making HDACs a popular therapeutic target. For identifying endogenous class I/II HDAC inhibitors a homogenous, luminogenic HDAC I/II cell based assay was used to measure the relative activity of class I and II HDACs from cells. Wild type HCT-116 cells were used to screen Tox21 compound libraries for identifying class I/II HDAC inhibitors.
# Tox21 Assay Protocol Summary: HCT-116 cells were dispensed at 1,500 per well in 5uL of culture medium into white solid bottom 1536-well plates (Greiner Bio-One, Monroe, NC) using a Multidrop Combi (Thermo Scientific, Waltham, MA) dispenser. The assay plates were incubated at 37 C and 5% CO2 for an overnight, and then 23nL of compounds dissolved in DMSO and positive control were transferred using a Pintool station (Wako, San Diego, CA). The assay plates were incubated at 37C and 5% CO2 for 2hr. After compound treatment, 4uL of CellTiter-Glo reagent (Promega Corporation, Madison, WI) was added to each well of the assay plates using Flying Reagent Dispenser (FRD, Aurora Discovery, San Diego, CA) and incubated the assay plates at room temperature for 30min. The luminescence signal was quantified using a ViewLux plate reader (Perkin Elmer, Shelton, CT).
# % is scaled to controls: 0 for no effect and ±100 for the full control effect; potency is read from the fitted curve at half-maximal effect.
Compound,"activity change, negative = cytotoxicity",Potency
O=C(c1ccccc1)c1ccc(Cl)cc1,-4.97%,
Clc1cccc(Cl)n1,-0.153%,
CCN(CC)c1ccc(C=O)cc1,-0.646%,
COc1ccc(OC)c(N=Nc2c(O)ccc3ccccc23)c1,,24.3 µM (active)
C1=CCCC1,-5.06%,
CCOC(=O)[C@H](O)[C@@H](O)C(=O)OCC,0.553%,
Oc1cccc2c(O)cccc12,11.1%,
CSc1nnc(C(C)(C)C)c(=O)[nH]1,2.08%,
CCCCC/C=C\C=C\C(=O)OCC,17%,
Brc1cc(Br)cc(Br)c1,5.13%,
CCOC(=O)C1=NN(c2ccc(Cl)cc2Cl)C(C)(C(=O)OCC)C1 (stereo not given),-7.93%,
O=C(O)C[C@H](O)C[C@H](O)/C=C/c1c(C2CC2)nc2ccccc2c1-c1ccc(F)cc1,0.738% [at 19 µM],
Cc1ccc(C=O)cc1,-1.29% [at 42.5 µM],
CSc1ccc(O)cc1C,2.4%,
Oc1ccc2c(c1)CCC2,8.33%,
COC(=O)c1ccc([N+](=O)[O-])cc1,-5.03%,
Clc1nc(C(Cl)(Cl)Cl)c(Cl)c(Cl)c1Cl,-12.5%,
Cc1c[nH]c(=O)[nH]c1=O,4.08%,
O=C1CCC(=O)N1,-6.26%,
NC(=O)C1CO1 (stereo not given),2.39%,

Compound,"activity change, negative = cytotoxicity",Potency
CC(Cc1ccc(O)c(O)c1)C(C)Cc1ccc(O)c(O)c1 (stereo not given),6.69%,
Cc1cccc2c1ccc1ccccc12,5.31%,
CC(=O)[C@]1(O)Cc2c(O)c3c(c(O)c2[C@@H](O[C@H]2C[C@H](N)[C@H](O)[C@H](C)O2)C1)C(=O)c1ccccc1C3=O,6.44% [at 42.5 µM],
CCC(O)CO (stereo not given),5.14%,
COc1cc(C(C)C)ccc1C,0.521% [at 19 µM],
C/C=C/C(=O)C1=C(C)C=CCC1(C)C,0.363%,
C=CC(=O)O[C@H]1C[C@@H]2CC[C@@]1(C)C2(C)C,3.52%,
CCCCCCCCCCCC(=O)Cl,4.93%,
CCc1cccc(C)c1N(C(=O)CS(=O)(=O)O)C(C)COC (stereo not given),-3.74%,
Nc1cccnc1N,0.581%,
Nc1ccc(F)c([N+](=O)[O-])c1,4.21%,
c1ccc2c(c1)-c1ccc3ccc4cccc5cc-2c1c3c45,-5.42% [at 42.5 µM],
O=C1OC(=O)c2cc(-c3ccc4c(c3)C(=O)OC4=O)ccc21,-0.797%,
Cc1cccc(C)c1C,-0.421%,
COCCC(=O)OC,-0.266%,
CN1CCN(CCCN2c3ccccc3Sc3ccc(C(F)(F)F)cc32)CC1,-15.3% [at 42.5 µM],
CCn1c2ccccc2c2ccccc21,4.88%,
CC(C)(C)c1ccc(OC2CCCCC2O)cc1 (stereo not given),-8.42%,
CCCCCCCCCCCCCCCCC(C(=O)O)C(O)(CC(=O)O)C(=O)O (stereo not given),-3.9% [at 42.5 µM],
CCCCCCCCCCCCN1CCCC1=O,-1.47%,
